ANO1 activ – mouse TMEM16A channel activation, primary screen. Q8BHY3. HEK293 TMEM16A/YFP-H148Q/I152L, iodide quench fluorescence; hits give low values. B-score at 10 µM. actives 0.3% (n = 340,000). AID 623877;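 active = fluorescence-ratio B-score plate-corrected deviation score at least 3 library SD below zero, with starting fluorescence score within 5 deviations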;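 also: channel opened by trigger with iodide after compound preincubation; score built on the fluorescence ratio of max minus min over baseline; more negative score means more quench and so TMEM16A activation or potentiation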
Target sequence (Q8BHY3 whole entry, looked up): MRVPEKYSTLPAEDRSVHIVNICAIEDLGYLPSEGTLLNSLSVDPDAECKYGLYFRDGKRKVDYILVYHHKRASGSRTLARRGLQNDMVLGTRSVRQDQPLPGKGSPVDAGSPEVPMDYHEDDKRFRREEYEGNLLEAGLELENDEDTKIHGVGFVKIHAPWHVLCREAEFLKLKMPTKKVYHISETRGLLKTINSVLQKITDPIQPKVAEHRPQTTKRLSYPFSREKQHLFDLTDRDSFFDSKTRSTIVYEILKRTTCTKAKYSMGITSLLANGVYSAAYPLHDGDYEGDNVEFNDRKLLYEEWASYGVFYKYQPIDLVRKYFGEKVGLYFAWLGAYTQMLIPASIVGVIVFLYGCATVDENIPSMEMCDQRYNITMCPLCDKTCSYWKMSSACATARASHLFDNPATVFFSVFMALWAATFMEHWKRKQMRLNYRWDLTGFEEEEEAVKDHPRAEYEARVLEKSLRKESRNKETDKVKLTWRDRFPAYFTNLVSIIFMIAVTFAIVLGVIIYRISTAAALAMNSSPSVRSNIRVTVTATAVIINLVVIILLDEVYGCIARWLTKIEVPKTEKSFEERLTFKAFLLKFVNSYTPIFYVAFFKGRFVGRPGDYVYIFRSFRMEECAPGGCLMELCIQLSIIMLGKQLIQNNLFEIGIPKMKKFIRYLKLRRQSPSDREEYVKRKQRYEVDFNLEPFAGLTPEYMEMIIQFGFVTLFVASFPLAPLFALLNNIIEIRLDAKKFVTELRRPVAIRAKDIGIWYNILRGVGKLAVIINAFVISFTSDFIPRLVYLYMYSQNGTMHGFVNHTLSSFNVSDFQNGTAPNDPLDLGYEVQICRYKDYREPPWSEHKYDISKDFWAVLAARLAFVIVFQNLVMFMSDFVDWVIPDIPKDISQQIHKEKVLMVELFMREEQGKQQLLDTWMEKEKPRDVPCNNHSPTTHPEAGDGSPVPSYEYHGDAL
CRFBP-R2 agonist – agonists of human CRF-binding protein/CRF-R2 receptor complex | HEK293 CRF-R2/CRF-BP, calcium dye fluorescence (FLIPR); percent of saturating CRF peptide response | activation, % at 13.2 µM | actives 0.46% (n = 350,000);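 active = activation of at least 50%, plus an integration ratio under a set limit after plate pattern correction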
CRFBP-R2 block – CRF-BP/CRF-R2 complex antagonism; HEK293 CRF-R2/CRF-BP, CRF-induced calcium fluorescence; inhibition, % at 11.8 µM; actives 0.59% (n = 350,000); AID 588475;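 active = inhibition of the ligand-induced calcium signal above about 50% at the single tested concentration, limit read from the data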
RTF Ca sens inh – cardiac RTF calcium desensitization. P19429+P45379. IANBD-labeled cardiac RTF, Ca2+ fluorescence. inhibition, % at 7.15 µM. actives 0.12% (n = 340,000). AID 493244;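 active = inhibition above the mean inhibition of all tested compounds plus 3 SD, cut at about 17% in these data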;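 also: assay run at fixed EC70 calcium of 1.6 mM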
ANO1 block – inhibitors of mouse TMEM16A calcium-activated chloride channel. HEK293 TMEM16A/YFP iodide influx fluorescence, ionomycin. normalized B-score (activity score, 25-100; higher = stronger inhibition) at 10 µM. actives 1.2% (n = 310,000). AID 588511;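 active = ratio plate-corrected score three or more library SD toward inhibition, starting fluorescence score within five deviations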;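 also: score derived from kinetic fluorescence span divided by baseline fluorescence per well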
cardiac RTF act – increases calcium sensitivity of human cardiac regulated thin filaments; IANBD-labeled TnC RTF fluorescence at EC20 calcium; 0% EC20 calcium, 100% full calcium; P19429+P45379; actives 0.24% (n = 340,000); activation, % at 7.2 µM; AID 493008;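 active = activation above the mean over all tested compounds plus 3 SD, cut at about 30% in these data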;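 also: rise in fluorescence read as greater calcium sensitivity of cardiac thin filaments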
A number is an active result; n = inactive; x = no result given; + = active, no number. Compounds with a hit are over-represented: about 2.4% of the library has one in this group of screens.

SMILES	ANO1 activ	CRFBP-R2 agonist	CRFBP-R2 block	RTF Ca sens inh	ANO1 block	cardiac RTF act
COc1ccc(C2CC(C)(c3ccc(OC)cc3OC)Nc3ccccc3N2)c(OC)c1 (configuration not stated)	n	n	n	n	n	n
Cn1c(C(=O)NN)cc2cc(Oc3ccccc3)ccc21	n	n	n	n	n	n
COc1ccc([C@H]2C[C@H](n3cc(COC(=O)c4ccccc4)nn3)[C@@H](O)CN2CC2CCCCC2)cc1	x	n	n	x	x	x
CCS(=O)(=O)c1cc([N+](=O)[O-])c(Sc2ccccc2NC(C)=O)s1	n	n	n	n	n	n
CCCCn1c(=O)[nH]c(=O)c2c1nc(CN(C)Cc1cccc(OC)c1OC)n2CCC	n	n	n	n	n	n
COc1ccc(CCNC(=O)CCn2c(SCC(=O)N3CCCC3)nc3ccccc3c2=O)cc1OC	n	n	n	n	n	n
CC1(C)CC(=O)C2=C(C1)OC1=C(C(=O)CC(C)(C)C1)C2c1cc([N+](=O)[O-])cc([N+](=O)[O-])c1O	n	n	n	n	n	n
CCCC(c1nnnn1CCC(C)C)N1CCC(C(N)=O)CC1 (configuration not stated)	x	n	n	n	n	n
COCCn1c2nc(=O)n(-c3ccccc3)c(=O)c-2nc2ccccc21	x	194	n	x	x	x
O=C(N/N=C/c1ccc(O)cc1O)c1ccc(NC(=O)C2CCCCC2)cc1	n	n	n	n	n	n
CCOc1ccc(C2NC(=O)C(C#N)=C(S)N2c2ccc(C)cc2)cc1OC (configuration not stated)	n	n	n	n	n	n
COc1ccc(CNC(=O)C(c2ccco2)N(C(=O)CNS(=O)(=O)c2ccccc2)c2ccccc2C)cc1 (configuration not stated)	n	n	n	n	25	n
CC1CCCN(c2ccc([N+](=O)[O-])cc2C(=O)c2ccccc2)C1 (configuration not stated)	n	n	n	n	n	n
Cc1ccc(S(=O)(=O)NCC(c2ccccc2)N2CCN(c3ccc(F)cc3)CC2)cc1 (configuration not stated)	n	n	n	n	x	n
COC(=O)c1cc2c(=O)c3ccccc3oc2nc1/C=C/N(C)C	n	198	n	n	n	48
Cc1ccc(NC(=O)CSc2ncccn2)cc1S(=O)(=O)N1CCOCC1	n	n	n	n	x	n
N=c1c2c(-c3ccccc3)c(-c3ccccc3)n(Cc3ccco3)c2ncn1Cc1ccco1	n	n	n	n	100	n
Cc1n[nH]c(=S)n(/N=C/c2cccs2)c1=O	n	n	115.2	n	n	n
NS(=O)(=O)c1ccc(CCNC(=O)COC(=O)CCc2c[nH]c3ccccc23)cc1	n	76	n	n	x	n
O=C1c2cccc3c([N+](=O)[O-])ccc(c23)C(=O)N1c1nccs1	n	n	83	n	n	n
O=S(=O)(Nc1ccc2c(c1)OCCO2)c1ccc2oc3ccccc3c2c1	n	n	n	n	25	n
Nc1ccc2nc(-c3ccccc3)cnc2c1	n	66	n	n	n	n
O=C(O)c1ccc(NC(=S)NC(=O)c2ccc(-c3ccccc3)cc2)cc1	n	n	78	n	n	n
S=C(NCc1ccco1)Nc1cccc(Cl)c1	n	n	n	n	n	n
Cc1ccccc1C(=O)NCC(=O)OC1CCCCC1=O (configuration not stated)	n	n	68	n	n	n
SMILES	ANO1 activ	CRFBP-R2 agonist	CRFBP-R2 block	RTF Ca sens inh	ANO1 block	cardiac RTF act
O=C(NCc1cc(C(F)(F)F)ccc1Cl)c1cccc2c1C(=O)c1ccc(N3CCC(N4CCCCC4)CC3)cc1S2(=O)=O	x	n	n	x	x	x
CCN1/C(=C/c2ccc3cccc(C)c3[n+]2CC)Sc2ccccc21	n	205	n	n	n	n
Cn1nc(CC(=O)NCc2cccc3ccccc23)c2ccccc2c1=O	n	n	n	n	n	n
Cc1cccc(C)c1NC(=S)Nc1ccc(F)cc1	n	n	60	n	n	n
C=C(C)C1CC=C(C)/C(=N/NC(=O)COc2cccc3ccccc23)C1 (configuration not stated)	n	n	n	n	n	n
Cc1cc(OCC(=O)NCCN2CCOCC2)c2c(C)c(C)c(=O)oc2c1	n	n	n	n	n	n
CCCCN(C(=O)COc1ccc(F)cc1)c1c(N)n(CC(C)C)c(=O)[nH]c1=O	x	n	n	x	x	x
CN(C)CCNC(=O)C(=O)c1c(-c2ccccc2)cc2ccccn12	n	n	65	n	n	n
O=C(NNc1ccc(O)cc1)c1ccc(Br)cc1	n	n	n	n	n	n
Cc1ccc(N)c([N+](=O)[O-])c1	n	n	n	n	x	n
C=CCc1ccccc1OCC(O)CN(CC)CC (configuration not stated)	n	n	n	n	n	n
CCOCCN1CCN(C2c3ccccc3CSc3ccccc32)CC1 (configuration not stated)	n	n	n	n	n	n
CC(C)Cn1c(-c2ccco2)n[nH]c1=S	n	n	n	n	25	n
Cc1csc(NC(=O)Cc2ccc(Br)cc2)n1	n	n	62.7	n	n	n
CCCCC(=O)NC(=S)NNC(=O)c1ccc(Cl)cc1Cl	n	111	n	n	x	n
Cc1ccc(C)c(OCCC(=O)OCC(=O)NCCc2ccc(S(N)(=O)=O)cc2)c1	-4.8	n	n	n	n	n
N#C/C(=C1\CCCN1)c1nc2ccccc2c(=O)[nH]1	n	n	68	n	n	n
CCOc1ccc(N2C(=O)CC(NCCNc3ccc([N+](=O)[O-])cn3)C2=O)cc1 (configuration not stated)	n	n	n	n	25	n
CSc1ncc(Cl)c(C(=O)Nc2ccc(S(=O)(=O)N3CCOCC3)cc2)n1	n	n	90	n	n	n
COc1ccc(CCN2CC3=C(C2=O)C(c2ccccc2)NC(=O)N3C)cc1OC (configuration not stated)	n	n	n	n	n	n
CC(=O)Nc1ccc(S(=O)(=O)Oc2ccc3c(c2)C(C)=CC(C)(C)N3)cc1	x	x	x	x	25	x
Cc1noc(C)c1C(=O)OC(C)C(=O)Nc1ccc(S(=O)(=O)NC(C)C)cc1 (configuration not stated)	n	n	n	n	n	n
COc1ccccc1NC(=O)Cc1nn(C)c(=O)c2ccccc12	n	n	n	n	25	n
CCCNc1c(F)c(F)c2c(C)c3ccccc3nc2c1F	n	n	n	n	n	36
CCOC(=O)c1ccc(NS(=O)(=O)c2ccc(Cl)nc2)cc1	x	x	x	x	n	x
SMILES	ANO1 activ	CRFBP-R2 agonist	CRFBP-R2 block	RTF Ca sens inh	ANO1 block	cardiac RTF act
Clc1ccc2c(NCc3ccccn3)ccnc2c1	n	n	n	n	n	n
CCOc1cc(/C=N/NC(=O)c2ccccc2OCc2ccc(F)cc2)ccc1O	n	n	56	n	x	n
Cc1cc(C)c2c(CC(=O)NC(C)C)coc2c1	n	n	n	n	n	n
Cc1ccc(S(=O)(=O)N2CCCCC2)cc1C(=O)N(CCc1ccccc1)Cc1ccccc1	n	n	67.0	n	n	n
CC(=O)NNC(=S)NC(=O)C(c1ccccc1)c1ccccc1	n	n	n	n	n	n
COc1ccccc1NC(=S)N1CCCCCC1	n	n	n	n	n	n

Source: PubChem
